Assay outcomes as filed in PubChem BioAssay.
The sample as a whole holds a higher share of hits than the screen did.
Tb PYK inh: inhibitors of Trypanosoma brucei pyruvate kinase; TbPYK enzyme, Kinase-Glo Plus ATP luminescence, 45 min; Potency, µM (doses to about 76.8 µM), hits mostly inhibitors; hit rate 0.12% among 410,000; AID 624173; also: nearly all actives have a fitted effect of over 50% in size
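Activity of T. brucei pyruvate kinase was followed by Kinase-Glo Plus luminescence after the enzyme reacted 45 min at room temperature with 130 uM ADP (final) and substrate. Test compounds were added before ADP at multiple concentrations.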
RE007 growth inh: less growth of the S. pombe RE007 Vpr strain; S. pombe RE007 Vpr strain, BacTiter-Glo ATP luminescence, 24 h; Potency, µM (titrated, usually from 92.2 µM), actives largely listed as inhibitors; hit rate 0.21% among 360,000; active = well fitted falling curve with a large enough effect; also: nearly all actives have a fitted effect of over 50% in size
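Fission yeast strain RE007, carrying one chromosomally integrated HIV-1 vpr copy, was seeded at OD 0.01 in PMG+AL medium with 23 nL pinned compound. After 24 h at 30 °C and 99% humidity, viability was read by BacTiter-Glo luminescence.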
LmPK inh: blocks Leishmania mexicana pyruvate kinase activity; Q27686; purified LmPK, Kinase-Glo ATP luminescence, 1 h; Potency, µM (doses to about 57.5 µM), actives largely listed as inhibitors; hit rate 0.37% among 290,000; AID 1721
Target sequence (Q27686 whole entry, looked up): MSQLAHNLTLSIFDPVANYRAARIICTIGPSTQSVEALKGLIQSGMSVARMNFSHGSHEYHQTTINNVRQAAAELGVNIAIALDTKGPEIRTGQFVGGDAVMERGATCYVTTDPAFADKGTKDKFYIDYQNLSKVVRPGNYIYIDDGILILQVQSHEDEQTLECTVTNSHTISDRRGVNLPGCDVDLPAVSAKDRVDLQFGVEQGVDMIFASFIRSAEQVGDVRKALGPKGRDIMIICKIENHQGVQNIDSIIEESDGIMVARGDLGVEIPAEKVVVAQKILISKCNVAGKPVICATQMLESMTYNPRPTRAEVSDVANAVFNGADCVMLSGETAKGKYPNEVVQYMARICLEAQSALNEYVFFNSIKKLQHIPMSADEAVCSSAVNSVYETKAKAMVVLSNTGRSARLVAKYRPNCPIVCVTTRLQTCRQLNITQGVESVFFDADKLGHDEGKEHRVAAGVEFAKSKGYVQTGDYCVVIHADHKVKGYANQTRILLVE
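ATP generated from ADP (0.1 mM) and PEP (0.5 mM) by 0.1 nM LmPK over 1 h at room temperature (pH 7.2 imidazole buffer) was detected by coupled luciferase luminescence. Values were normalized to uninhibited and no-enzyme wells.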
Shiga inhibitor: blocks Shiga toxin action in Vero cells; Vero cells, Shiga toxin protein synthesis inhibition reporter; inhibition, % at 38.7 µM; hit rate 9.2% among 290,000; AID 2315; in the data active = inhibition mostly above about 28%, no sharp cut-off; inactive = mostly below about 43%
CHX counter: affects cycloheximide protein synthesis inhibition readout, counter-screen | cell reporter, cycloheximide protein synthesis inhibition counterscreen | max response, % | hit rate 12% among 300,000; in the data active = max response mostly above about 13%, no sharp cut-off; inactive = mostly below about 14%; also: read at 38.3 µM for the half of the compounds with a filed dose
Giardia FBPA inh: blocks Giardia fructose-bisphosphate aldolase activity; A8B2U2; purified Giardia FBPA; Potency, µM (highest dose often 59.6 µM), most hits filed as inhibitors; hit rate 0.71% among 290,000; also: nearly all actives have a fitted effect of over 55% in size
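40 nM FBPA preincubated 10 min at RT with compound (up to 57.5 uM final), then substrate plus GAPDH/TPI/NAD/arsenate coupling and diaphorase/resazurin added. Fluorescence read after 20 min at RT, 525/598 nm.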
Hits are given with their value; n = inactive; u = inconclusive; x = not tested or not shown; [ ] = remark or other dose. Unless noted, calls follow the shape of the dose curve; as a rule, active = well fitted curve in the direction sought with a large enough effect; inconclusive = small, poorly fitted or top-dose-only effect, or another doubt; inactive = no such curve, though single readings can be large; an effect the other way counts as inactive or inconclusive.

SMILES | Tb PYK inh | RE007 growth inh | LmPK inh | Shiga inhibitor | CHX counter | Giardia FBPA inh
O=C1c2ccccc2C(=O)c2c1cccc2N1CCOCC1 | n | n | n | 78.7 | 27.4 | n
COc1ccc(N=c2oc3ccccc3cc2C(=O)Nc2ccccn2)cc1OC | x | x | n | 97.5 | 52.1 | n
Cc1ccc(NC(=O)NCC(c2ccccc2)N(C)C)cc1 (stereo unspecified) | n | n | n | 67.9 | 35.1 | n
Cc1cc([N+](=O)[O-])ccc1N=Nc1c(N)[nH]n(-c2ccccc2)c1=O | n | n | n | n | n | n
C[C@@H]1C[C@H]2[C@@H]3C[C@H](F)C4=CC(=O)C=C[C@]4(C)[C@@]3(Cl)[C@@H](O)C[C@]2(C)[C@H]1C(=O)COC(=O)C(C)(C)C | n | n[18.4 µM] | x | x | x | x
O=C(Nc1ccc(-c2nc3ccccc3s2)c(O)c1)C1=COCCO1 | n | n | n | 73.1 | 131.3 | n
CC(C)c1ccc(NC(=O)c2n[nH]c(=O)c3ccccc23)cc1 | n | n | n | 44 | 45 | n
Cc1noc(NS(=O)(=O)c2ccc(NC(=O)c3cc(F)c(F)c(F)c3F)cc2)c1C | n | n | x | x | x | x
O=C(Nc1cccc(F)c1)N1CC2(CCN(C(=O)c3ccncc3)CC2)C1 | n | x | x | x | x | n
CCCC(=O)Nc1ccc2c(c1)C(=O)N(C)C[C@@H](OC)[C@H](C)CN(Cc1ccc(-c3ccccn3)cc1)[C@@H](C)CO2 | x | n | x | x | x | x
O=c1oc(-c2ccccc2)nc2sc3c(c12)CCCC3 | n | n | u | 124 | 41 | n
CCCN1CCC(NC(=S)Nc2ccc([N+](=O)[O-])cc2)CC1 | n | n | n | n | 10 | n
CCC(C)NC(=O)CSc1nc2ccsc2c(=O)n1NC(=O)c1ccccc1 (stereo unspecified) | n | n | n | n | n | n
Cc1ncc(CO)c(CO)c1O | n | n | x | x | x | n
COc1ccccc1C(=O)Nc1ccc2c(C)cc(=O)oc2c1 | n | n | n | 107 | 35 | n
COc1ccc(Br)cc1C(C[N+](=O)[O-])c1c(N)n(C)c(=O)n(C)c1=O (stereo unspecified) | n | 10µM | n | n | n | n
CSc1oc(-c2ccc(F)cc2)nc1S(=O)(=O)c1ccccc1 | n | n | n | n | 19 | n
COc1ccnc(Oc2ccc(F)cc2)c1C#N | n | n | n | n | n | n
O=C(NCCc1ccccc1)c1cnc2sc(N3CCCCC3)nn2c1=O | n | x | x | x | x | x
CCn1nccc1C(=O)Nc1ccc(Cl)cn1 | n | n | 28µM | 70 | 60 | n
CC(=O)NCCCC[C@H](NC(=O)OC(C)(C)C)C(=O)Nc1ccc2c(C(F)(F)F)cc(=O)oc2c1 | x | x | x | n | n | n
C=CCc1ccccc1OCc1nc2ccccc2n1CC | n | x | x | x | x | x
Cc1ccccc1C(=O)/C=C1/SCC(=O)N1C | n | u | n | n | n | n
Cc1ccc(/C=C/c2onc(C)c2S(=O)(=O)N2CCC(C(=O)Nc3cccc(C#N)c3)CC2)cc1 | n | x | x | x | x | x
CC1(C(=O)OCC(=O)Nc2nc(-c3ccc(F)c(F)c3)cs2)CC1(Cl)Cl (stereo unspecified) | n | n | n | 54 | n | n
SMILES | Tb PYK inh | RE007 growth inh | LmPK inh | Shiga inhibitor | CHX counter | Giardia FBPA inh
Cc1ccc(-n2ncc3c(NCC(C)C)ncnc32)c(C)c1 | n | x | x | x | x | x
N#CN1C2CCC1CC(O)(c1ccccc1)C2 (stereo unspecified) | n | n | x | x | x | x
COc1ccc(/C=N/NC(=O)Nc2nonc2N)cc1 | n | n | n | 75.1 | 47.9 | n
O=C(Cn1ccsc1=NC(=O)C(F)(F)F)c1ccccc1 | n | n | n | n | 30 | n
O=C(CSCc1c(Cl)cccc1Cl)Nc1ccc2c(c1)OCO2 | n | n | n | n | n | n
COc1ccc(/C=N/Nc2cc(C)nc(N3CCOCC3)n2)cc1OC | n | n | n | n | n | n
O=S(=O)(Nc1cc(Cl)cc(Cl)c1)N1CCOCC1 | n | n | n | n | n | n
CC(C)Nc1cc(C(C)(C)C)nc2c(-c3ccccc3)cnn12 | n | n | n | 151 | 55 | n
CC1=C(C(=O)Nc2ccc(C)cc2)C(c2cccs2)NC(=S)N1 (stereo unspecified) | n | n | n | n | 19 | n
N#C/C(C(=O)N1CCCCC1)=C1\Nc2ccccc2S1 | n | u | n | 58 | 37 | n
CC1CCN(C(=O)CSc2nnc(-c3ccco3)o2)CC1 | n | n | n | n | n | n
C=C(C)CSc1[nH]c(=O)cc(C)c1C#N | n | n | n | n | n | n
